Results reported in the supplement of paper PMC3545927.
The list shows a part of the results. The hit rate among all sequences tested is not known here.

B1: HC681 (peptide)
chain: CAGCIITSLTAGNASASA
B2: HC1795 (peptide)
chain: CAHEMEECSQAGNASASA
B3: FS-10 (peptide)
chain: CAASSRPRRGAGNASASA
B4: FS-68 (peptide)
chain: CAPGRRPRRGAGNASASA
B5: HC1120 (peptide)
chain: CALIAFASRGAGNASASA
B6: FS-992 (peptide)
chain: CAEPPRPRRGAGNASASA
B7: FS-421 (peptide)
chain: CAGALRPRRGAGNASASA
B8: FS-1472 (peptide)
chain: CAPIIRKSRGAGNASASA
B9: FS-258 (peptide)
chain: CAKNSRKLRGAGNASASA
B10: HC506 (peptide)
chain: CAHLHQNIVDAGNASASA
B11: HC324 (peptide)
chain: CASPTTALVMAGNASASA
B12: FS-2508 (peptide)
chain: CARQRRAFQVAGNASASA
B13: FS-2551 (peptide)
chain: CARERRYSTVAGNASASA
B14: FS-2764 (peptide)
chain: CARQRRLVLVAGNASASA
B15: FS-2064 (peptide)
chain: CARQPRVDFVAGNASASA
B16: FS-2509 (peptide)
chain: CARQRRAITVAGNASASA
B17: FS-3198 (peptide)
chain: CARNRRIITVAGNASASA
B18: FS-1770 (peptide)
chain: CARQRRARFVAGNASASA
B19: HC88 (peptide)
chain: CAVVCMSMSYAGNASASA
B20: HC961 (peptide)
chain: CAPPSWDQMWAGNASASA
B21: HC1180 (peptide)
chain: CAVKNGTMRIAGNASASA
B22: FS-1508 (peptide)
chain: CAAEARKNRPAGNASASA
B23: FS-170 (peptide)
chain: CAHELRHRRHAGNASASA
B24: FS-854 (peptide)
chain: CARFRRKRRHAGNASASA
B25: FS-411 (peptide)
chain: CADTERKRRHAGNASASA
B26: HC725 (peptide)
chain: CADLYLVTRHAGNASASA
B27: HC1053 (peptide)
chain: CAPAIASLMAAGNASASA
B28: HC2307 (peptide)
chain: CAFVPCHRPSAGNASASA
B29: HC1236 (peptide)
chain: CALHEYPVGSAGNASASA
B30: EK3 (peptide)
chain: CAEERARAKWAGNASASA
B31: HC136 (peptide)
chain: CAEVVTSTWVAGNASASA
B32: HC92 (peptide)
chain: CAVVCDSMSYAGNASASA
B33: HC500 (peptide)
chain: CAFTTLPALSAGNASASA
B34: FS-1804 (peptide)
chain: CARVSRFVTWAGNASASA
B35: FS-3113 (peptide)
chain: CARVARDVAVAGNASASA
B36: FS-2670 (peptide)
chain: CARFYRPVAVAGNASASA
B37: HC1242 (peptide)
chain: CAEPEPDVAVAGNASASA
B38: HC1426 (peptide)
chain: CAHARKAVTHAGNASASA
B39: FS-1798 (peptide)
chain: CARVARFVTHAGNASASA
B40: FS-1797 (peptide)
chain: CARVARAMSIAGNASASA
B41: FS-2529 (peptide)
chain: CARVARFATSAGNASASA
B42: HC1969 (peptide)
chain: CAEYTTPCSGAGNASASA
B43: HC1657 (peptide)
chain: CAWFCLLLLAAGNASASA

Biological target: furin, P09958
Sequence (P09958 whole entry): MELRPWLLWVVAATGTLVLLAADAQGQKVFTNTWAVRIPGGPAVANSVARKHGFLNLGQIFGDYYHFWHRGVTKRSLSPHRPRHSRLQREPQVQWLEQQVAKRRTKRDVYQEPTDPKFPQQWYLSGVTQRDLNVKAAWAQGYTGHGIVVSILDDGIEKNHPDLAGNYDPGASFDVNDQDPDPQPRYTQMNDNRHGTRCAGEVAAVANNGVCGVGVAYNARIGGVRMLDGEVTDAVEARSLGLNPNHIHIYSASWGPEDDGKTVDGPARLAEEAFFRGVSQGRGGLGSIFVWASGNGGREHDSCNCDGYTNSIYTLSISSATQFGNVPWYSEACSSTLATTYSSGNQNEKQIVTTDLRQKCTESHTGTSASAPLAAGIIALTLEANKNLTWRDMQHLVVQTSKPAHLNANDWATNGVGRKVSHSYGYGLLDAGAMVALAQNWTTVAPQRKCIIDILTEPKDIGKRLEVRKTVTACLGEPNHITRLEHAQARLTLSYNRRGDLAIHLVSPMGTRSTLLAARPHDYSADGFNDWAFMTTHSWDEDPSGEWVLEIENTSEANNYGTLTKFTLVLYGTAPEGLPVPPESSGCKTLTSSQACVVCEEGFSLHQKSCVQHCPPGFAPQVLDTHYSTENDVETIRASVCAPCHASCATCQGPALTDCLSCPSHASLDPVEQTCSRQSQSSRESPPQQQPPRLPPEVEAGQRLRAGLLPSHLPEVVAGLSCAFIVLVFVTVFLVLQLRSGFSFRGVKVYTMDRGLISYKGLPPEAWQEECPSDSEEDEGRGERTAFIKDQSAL
Assay: furin cleavage Z-score vs untreated control; higher = more cleavage, active = 3.5 or more, inactive = 1 or less, 8 variable residues between constant flanks
In short: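 Read counts from sequencing released DNA gave abundance for each bead-bound 8-mer peptide–cDNA fusion cut by purified furin over 7.5, 15 or 30 min. The cleavage Z-score compares log counts with furin-free reactions after lowess adjustment and median absolute deviation scaling.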
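Note: purified furin at 1:10 enzyme:substrate in 50 mM HEPES pH 7.5.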

Row | Sequence | furin cleavage Z-score (7.5 min) | furin cleavage Z-score (15 min) | furin cleavage Z-score (30 min)
1 | B1 | -0.591 (inactive) | -0.913 (inactive) | -0.483 (inactive)
2 | B2 | 0.638 (inactive) | -0.825 (inactive) | 0.0903 (inactive)
3 | B3 | 5.57 (active) | 4.59 (active) | 4.78 (active)
4 | B4 | 10.4 (active) | 9.49 (active) | 8.86 (active)
5 | B5 | 0.403 (inactive) | -0.694 (inactive) | 0.0807 (inactive)
6 | B6 | -0.496 (inactive) | -0.299 (inactive) | 0.0496 (inactive)
7 | B7 | 1.31 | 0.929 (inactive) | 0.673 (inactive)
8 | B8 | 10 (active) | 10.9 (active) | 7.97 (active)
9 | B9 | 0.0851 (inactive) | 1.03 | 2.96
10 | B10 | -0.675 (inactive) | -0.105 (inactive) | -1.09 (inactive)
11 | B11 | 0.089 (inactive) | -0.626 (inactive) | -1.02 (inactive)
12 | B12 | 1.92 | 4.22 (active) | 6.29 (active)
13 | B13 | -0.101 (inactive) | 1.01 | 0.281 (inactive)
14 | B14 | -0.772 (inactive) | -0.609 (inactive) | 1.17
15 | B15 | -1.17 (inactive) | -0.264 (inactive) | -0.469 (inactive)
16 | B16 | 4.39 (active) | 7.17 (active) | 7.22 (active)
17 | B17 | 0.0348 (inactive) | -1.25 (inactive) | 0.314 (inactive)
18 | B18 | 6.58 (active) | 8.49 (active) | 7.14 (active)
19 | B19 | -1.17 (inactive) | -0.925 (inactive) | 0.213 (inactive)
20 | B20 | 1.06 | -0.132 (inactive) | 1
21 | B21 | 2.3 | 1.25 | 0.508 (inactive)
22 | B22 | -0.91 (inactive) | 0.425 (inactive) | -1.59 (inactive)

Row | Sequence | furin cleavage Z-score (7.5 min) | furin cleavage Z-score (15 min) | furin cleavage Z-score (30 min)
23 | B23 | 11 (active) | 10.9 (active) | 11 (active)
24 | B24 | 9.74 (active) | 9.95 (active) | 7.32 (active)
25 | B25 | 8.87 (active) | 11 (active) | 9.59 (active)
26 | B26 | -0.523 (inactive) | -1.17 (inactive) | -0.885 (inactive)
27 | B27 | -0.244 (inactive) | 1.04 | 0.347 (inactive)
28 | B28 | -1.81 (inactive) | 0.496 (inactive) | 0.113 (inactive)
29 | B29 | -0.438 (inactive) | -0.864 (inactive) | -0.00108 (inactive)
30 | B30 | 0.379 (inactive) | 1.71 | -0.287 (inactive)
31 | B31 | 0.215 (inactive) | -1.42 (inactive) | -0.55 (inactive)
32 | B32 | -1.45 (inactive) | 0.971 (inactive) | -0.149 (inactive)
33 | B33 | 1.12 | -0.632 (inactive) | 1.28
34 | B34 | 0.465 (inactive) | 2.02 | 2.57
35 | B35 | 9.5 (active) | 11.7 (active) | 9.58 (active)
36 | B36 | -2.66 (inactive) | -1.03 (inactive) | -2.39 (inactive)
37 | B37 | -1.24 (inactive) | -1.89 (inactive) | 0.391 (inactive)
38 | B38 | -1.35 (inactive) | -0.868 (inactive) | 0.178 (inactive)
39 | B39 | 0.861 (inactive) | 1.96 | 4.55 (active)
40 | B40 | -0.644 (inactive) | 0.561 (inactive) | 2.57
41 | B41 | 2.89 | 4.14 (active) | 5.25 (active)
42 | B42 | -0.151 (inactive) | -0.366 (inactive) | -0.644 (inactive)
43 | B43 | -0.863 (inactive) | -0.454 (inactive) | -2.53 (inactive)
